Only a selection was taken, and hits are over-represented in it overall.
CBX7 inh: inhibitors of human CBX7 binding to H3K27me3 peptide; O95931; AlphaScreen His6-CBX7 / biotin-H3K27me3 peptide binding; active compounds read low; normalised signal (fraction of DMSO) (test concentration not listed); hit rate 1.1% among 66,000; AID 1224903; in the data active = normalised signal below about 0.5
Target sequence (O95931 whole entry, looked up): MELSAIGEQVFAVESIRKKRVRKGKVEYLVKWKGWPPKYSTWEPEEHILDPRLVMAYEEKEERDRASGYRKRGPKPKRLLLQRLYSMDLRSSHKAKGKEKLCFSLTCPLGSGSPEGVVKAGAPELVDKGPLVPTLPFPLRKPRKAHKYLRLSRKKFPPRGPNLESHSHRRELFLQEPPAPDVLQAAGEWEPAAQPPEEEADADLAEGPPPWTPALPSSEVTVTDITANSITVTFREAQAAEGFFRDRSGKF
Large screens that a line does not name were inactive; ! = not confirmed by another sample.

O=C(CCNS(=O)(=O)c1ccc2c(c1)CCC(=O)N2)NCCc1ccccc1	none
COc1ccc(-c2nc(-c3ccccc3)c(-c3ccc(F)cc3)[nH]2)cc1OC	CBX7 inh 0.38
COCCn1c(SC(C)C)nnc1-c1c[nH]c2ccccc12	none
COc1ccc(NC(=O)CCc2nc(-c3ccc(C)cc3)no2)cc1OC	none
CCN1CCCC1CNC(=O)c1cc(Nc2ccccc2OC)nc2ccccc12 (stereo unspecified)	none
OC1(c2ccccc2)CCN(Cc2ccccc2)[C@@H]2CCCC[C@@H]21 (stereo partly specified)	none
Brc1ccc(-c2cnc3ccccc3n2)cc1	none
Cc1cc(C)c2c(n1)SCC(=O)N2Cc1nc(-c2ccccc2Cl)oc1C	none
COC(=O)c1c[nH]n2c(NC3CCCCCC3)c(-c3cccc(OC)c3)nc12	CBX7 inh 0.5
Cc1ccc(-n2cc(-c3ccc4c(c3)OCO4)nc2SCC(=O)Nc2ccccc2)cc1	none
Cc1ccc(-c2nc(-c3ccc(F)cc3)[nH]c2-c2ccccc2)cc1C	none
O=C(O)c1cccc(Nc2nc(-c3ccccn3)cs2)c1	CBX7 inh 0.15
Cc1cccc(-n2ccnc2SCC(=O)Nc2ccccc2)c1	none
Cc1ccc(NC(=O)c2cc(-c3ccc(Cl)cc3)on2)cc1	none
Cc1ccc(C(=O)CSc2n[nH]c(-c3ccncc3)n2)cc1	none
O=C(NCc1ccccc1)C(=O)Nc1ccc(Oc2ccccc2)cc1	none
COc1cc(NC(=O)C2CCN(C(=O)c3cnn(-c4ccccc4)c3-n3cccc3)CC2)ncn1	none
CN(CCNC(=O)Cn1ncc2c1-c1ccccc1OC2)C1CCCCC1	none
CCCCCCC(=O)Nc1c2c(nc3c1CCC3)CCCC2	none
COc1ccc(CC(=O)N2CC(=O)Nc3ccc(C)cc3C2c2ccccc2)cc1 (stereo unspecified)	none
NC(=O)c1oc2ccccc2c1NC(=O)c1ccc(S(=O)(=O)N2CCCc3ccccc32)cc1	none
COc1ccc(-c2nnc(NC(=O)c3ccc(S(=O)(=O)N(C)C)cc3)o2)cc1	CBX7 inh 0.037
Cc1nc2ccccn2c1-c1csc(Nc2ccc(Br)cc2)n1	none
COc1ccc(CNc2nc3ccccc3nc2NS(=O)(=O)c2ccccc2)cc1	none
CC(C)c1ccc(CNc2ccc3c(c2)ncn3C)cc1	none
O=C(O)c1ccc(Nc2nc(-c3ccccc3)cs2)cc1	none
COc1ccc(N2CCN(c3oc(COc4ccccc4C)nc3C#N)CC2)cc1	none
Cc1cccc(CN2C(=O)c3ccccc3S(=O)(=O)c3ccc(C(=O)NCc4cccs4)cc32)c1	none
CCCCCOc1ccc(NC(=O)c2cccc(C(=O)OC)n2)cc1	none
COc1ccccc1-c1nnc(NC(=O)c2ccc(S(=O)(=O)N(C)Cc3ccccc3)cc2)o1	CBX7 inh 0.00085
COc1ccccc1Nc1nc(-c2ccncc2)nc2ccccc12	CBX7 inh 0.33
CCOC(=O)c1ccc(NC(=O)c2c(NCc3ccncc3)sc3c2CCC3)cc1	none
CN1CCN(c2nc3ccccc3nc2NS(=O)(=O)c2ccc(Br)cc2)CC1	none
CCOC(=O)c1cnc2c(C)cc(Cl)cc2c1Nc1ccc(C(=O)O)cc1	none
COc1ccccc1N1CCN(C(=O)Cn2ncc3c2-c2ccccc2OC3)CC1	none
Cc1c(C(=O)NCc2ccc(F)cc2)sc2ncnc(N3CCOCC3)c12	none
CCC(C(=O)N1CCOCC1)n1c(SCc2ccccc2F)nc2ccncc21 (stereo unspecified)	none
O=C(CNC1CCCCC1)Nc1c2c(nc3c1CCC3)CCCC2	CBX7 inh 0.34
COc1ccc(-c2nc(-c3ccccc3)c(-c3cccs3)[nH]2)cc1	none
CCCN(CCC)CC(O)CN(c1cccc(C)c1)S(=O)(=O)c1ccccc1 (stereo unspecified)	none
CC(C)(C)n1cnc2cc(NCc3ccc(Br)cc3)ccc21	none
CCn1cc(C(=O)N2CCCCC2C)c(=O)c2ccc(C)nc21 (stereo unspecified)	none
CCOc1ccccc1Nc1nc(-c2ccccn2)cs1	none
COc1ccc(-c2nc(-c3ccccc3)c(-c3cccs3)[nH]2)cc1OC	none
Fc1ccc(-c2[nH]c(-c3c[nH]c4ccc(Br)cc34)nc2-c2ccccc2)cc1	CBX7 inh 0.46
COC(=O)c1c[nH]n2c(NC3CCCCC3)c(-c3cccc(OC)c3)nc12	none
COc1cccc(-c2nnc(NC(=O)c3ccc(S(=O)(=O)N4CCOCC4)cc3)o2)c1	none
Clc1ccc(C(c2ccc(Cl)cc2)N2CCN(CCCc3c[nH]c4ccccc34)CC2)cc1	none
COc1ccc(-n2ccnc2SCC(=O)Nc2ccc(C)c(Cl)c2)cc1	CBX7 inh 0.47
CCN(CC)c1ccc(Nc2nc(-c3c(C)nc4cc(C)ccn34)cs2)cc1	CBX7 inh 0.24
Clc1ccc(-c2nc(-c3ccccc3)c(-c3ccccc3)[nH]2)cc1Cl	none
COc1cc(OC)cc(-c2nc(-c3ccccc3)c(-c3ccc(F)cc3)[nH]2)c1	none
O=S(=O)(c1cccc(Cl)c1)N(CCCN1CCOCC1)Cc1cccs1	none
O=C(CSc1n[nH]c(-c2ccncc2)n1)c1ccc(Br)cc1	CBX7 inh 0.23
COc1cccc(OCC(O)CN2CCOCC2)c1 (stereo unspecified)	none
COc1ccc(NC2c3ccccc3C(=O)N2c2ccc(Cl)cc2)cc1 (stereo unspecified)	CBX7 inh 0.419
COc1cccc(-c2nc(SCC(=O)NC3CCCC3)c(-c3ccc(C)cc3)[nH]2)c1	none
O=C(CCCN1C(=O)c2cccnc2C1=O)N1CCN(c2ccccc2)CC1	CBX7 inh 0.49
O=C(Nc1ccc(Cl)c(-c2nc3ccccc3[nH]2)c1)c1cccc(F)c1	none
Cc1ccccc1OCCCCCc1c(C)n[nH]c1C	none
COc1ccc(-c2cc3nc(Cc4ccccc4)cc(=O)n3[nH]2)cc1	none
COc1ccc(-c2nnc(NC(=O)c3ccc(S(=O)(=O)N4CCCC4)cc3)o2)c(OC)c1	none
Cc1ccc(NC2c3ccccc3C(=O)N2Cc2ccccc2)cc1 (stereo unspecified)	none
C=CCN1C(=O)c2ccccc2Sc2ccc(C(=O)NCCCC)cc21	none
COc1ccc(NC(=O)CSc2nc(-c3cccc(F)c3)[nH]c2-c2ccccc2)cc1OC	none
CCC(=C(c1ccc(OC)cc1)c1ccc(OC)cc1)c1cn(CC(O)CN2CCN(C)CC2)c2ccccc12 (stereo unspecified)	CBX7 inh 0.35
O=C(Nc1nc2ccc(Cl)cc2s1)c1cccc(Oc2ccccc2)c1	none
CCCn1c(-c2nonc2NC(C)=O)nc2ccccc21	none
Cc1cc(NC(=O)CNC2CCCCC2)c2ccccc2n1	none
COc1cccc(C(=O)Nc2nsc(-c3ccccc3)n2)c1	none
COc1ccc(C(=O)NCc2nc3ccccc3n2Cc2cc(C)ccc2C)cc1OC	none
CCOc1ccccc1NC(=O)Cn1ncc2c1-c1ccccc1OC2	none
CCOc1ccc2nc(N3CCCC(C(=O)N4CCN(C)CC4)C3)sc2c1 (stereo unspecified)	CBX7 inh 0.38
Cn1c(C(=O)N2CCC(C(=O)N3CCN(Cc4ccccc4)CC3)CC2)cc2sccc21	none
COc1cc(Cl)c(C)cc1NC(=O)CCNC(=O)Cn1ccc2ccccc2c1=O	none
CCCCCCCNC(=O)COc1ccc2c(c1)C(=O)CC(C)(C)O2	none
Cc1ccc(Nc2nc(-c3c(C)nc4cc(C)ccn34)cs2)c(C)c1	CBX7 inh 0.42!
Cc1c(Cl)cccc1NC(=O)c1cc(-c2ccc(Br)cc2)on1	none
O=C(COc1ccc2ccccc2c1)Nc1nc(-c2ccccc2)cs1	none
CCOc1ccc(NC(=O)c2cnc(Nc3ccc(OC)cc3)c3ccccc23)cc1	none
COc1ccc(NC(=O)c2c(NCc3sccc3C)sc3c2CCCCC3)c(OC)c1	none
Cc1c(C(=O)NCc2ccccc2)oc2ccc(S(=O)(=O)N3CCC4(CC3)OCCO4)cc12	none

Compound activity (PubChem BioAssay)
